Source: PubChem
NS1 function inh = qHTS Assay for Inhibitors of Influenza NS1 Protein Function; actives 0.4% (n = 270,000); Potency, µM (titrated, usually from 46.1 µM); AID 2326, 2010; calls by dose curve; also: actives are rising curves; nearly all actives have a fitted effect of over 50% in size
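Read-out: OD600 growth recovery of NS1-expressing budding yeast. Cells grown overnight at 30C in -URA glucose medium, washed, resuspended and diluted 1:100 in 2% galactose assay medium, pH 6.0. Same strain lacking NS1 served as positive control.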
Pf growth 48h = Primary qHTS for delayed death inhibitors of the malarial parasite plastid, 48 hour incubation | Potency, µM (highest dose often 28.7 µM), most hits filed as inhibitors | actives 5.9% (n = 310,000) | P. falciparum luciferase growth in erythrocytes, 48 h
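In quantitative HTS format, infected erythrocytes bearing luciferase-reporter parasites were treated for a single generation at 37 C. Luminescence after adding detection reagent served as the growth measure.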
Shiga inhibitor = A qHTS for Small Molecule Inhibitors of Shiga Toxin. Vero cells, Shiga toxin protein synthesis inhibition reporter. inhibition, % at 38.7 µM. actives 9.2% (n = 290,000). AID 2315, 2010; in the data active = inhibition mostly above about 28%, no sharp cut-off; inactive = mostly below about 43%
Sm TGR inh = qHTS Assay for the Inhibitors of Schistosoma Mansoni Peroxiredoxins; Schistosoma mansoni thioredoxin glutathione reductase (TGR), Q962Y6; purified TGR, DTNB reduction, TNB absorbance 405 nm; Potency, µM (highest dose often 114 µM), most hits filed as inhibitors; actives 3% (n = 360,000); AID 485364, 2010; also: nearly all actives have a fitted effect of over 60% in size
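Kinetic colorimetric format: TGR-catalysed, NADPH-driven DTNB reduction monitored via TNB absorbance. Enzyme dispensed at 20 nM; compound exposure 15 min at room temperature before reaction start.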
Pf growth 96h = Primary qHTS for delayed death inhibitors of the malarial parasite plastid, 96 hour incubation; P. falciparum luciferase reporter growth, 96 h; Potency, µM (highest dose often 28.7 µM), usual class: inhibitors; actives 6.9% (n = 320,000)
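P. falciparum expressing integrated firefly luciferase grown in erythrocytes (2% hematocrit, 0.05% parasitemia final) with compounds for 96 hours at 37 C, 5% CO2. Growth inhibition read as loss of luminescence after adding luciferase detection reagent.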
CHX counter = Cycloheximide Counterscreen for Small Molecule Inhibitors of Shiga Toxin. cell reporter, cycloheximide protein synthesis inhibition counterscreen. max response, %. AID 2314, 2010. actives 12% (n = 300,000); in the data active = max response mostly above about 13%, no sharp cut-off; inactive = mostly below about 14%; also: read at 38.3 µM for the half of the compounds with a filed dose
Flu NS1 inh = Assay for Inhibitors of Influenza NS1 Protein Function: Hit Validation | activity change, negative = inhibition, % at 32.9 µM | 1,400 tested, under 10 active | shares compounds with NS1 function inh | influenza NS1 function cell assay, 15-point titration; calls by dose curve
PR8 titer = Assay for Inhibitors of Influenza NS1 Protein Function: Influenza virus replication assay in MDCK cells infected with virus A/PR/8/34; shares compounds with NS1 function inh; MDCK infected influenza A/PR/8/34, virus titer TCID50; stronger effect = lower value; virus titer (log TCID50), log10 TCID50 at 5 µM; actives 30% (n = 95); AID 504647, 2011; call rule not given here
CLK4 cf ADPGlo = Confirmaiton Assay for Inhibitors of CDC-like Kinase 4 (ADP-Glo Assay). shares compounds with Pf growth 48h. recombinant Clk4, RS peptide, ADP-Glo luminescence. Potency, µM (top dose mostly 80 µM), most hits filed as inhibitors. actives 80% (n = 65). AID 1969, 2009
Target sequence (Q9HAZ1 whole entry, looked up): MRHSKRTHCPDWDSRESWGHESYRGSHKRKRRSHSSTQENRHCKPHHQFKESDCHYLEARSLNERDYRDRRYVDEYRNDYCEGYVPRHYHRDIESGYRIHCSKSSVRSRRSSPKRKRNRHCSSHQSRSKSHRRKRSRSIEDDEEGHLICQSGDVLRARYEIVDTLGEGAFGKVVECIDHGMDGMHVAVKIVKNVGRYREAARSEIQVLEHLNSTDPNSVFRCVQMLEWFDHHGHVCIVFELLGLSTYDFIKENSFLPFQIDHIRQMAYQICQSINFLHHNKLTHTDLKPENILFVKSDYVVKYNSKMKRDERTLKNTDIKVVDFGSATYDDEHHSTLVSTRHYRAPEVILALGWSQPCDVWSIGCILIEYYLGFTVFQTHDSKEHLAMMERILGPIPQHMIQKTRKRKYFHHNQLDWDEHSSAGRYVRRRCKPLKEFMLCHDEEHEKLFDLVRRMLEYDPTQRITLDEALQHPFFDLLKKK
CLK4 ADP FP = Confirmation Assay for Inhibitors of CDC-like Kinase 4 (ADP-FP Assay); shares compounds with Pf growth 48h; recombinant Clk4, ADP Transcreener FP, RS peptide; Potency, µM (highest dose often 80 µM), actives largely listed as inhibitors; actives 70% (n = 65); AID 1983, 2009
Numbers stand for hits; – = inactive; ? = inconclusive; · = not tested or not shown; [ ] = remark or other dose. Rows were chosen to be rich in hits. Some 21% of all compounds tested hit in one or more screens of this group. Unless noted, calls follow the shape of the dose curve; as a rule, active = well fitted curve in the direction sought with a large enough effect; inconclusive = small, poorly fitted or top-dose-only effect, or another doubt; inactive = no such curve, though single readings can be large; an effect the other way counts as inactive or inconclusive.

SMILES	NS1 function inh	Pf growth 48h	Shiga inhibitor	Sm TGR inh	Pf growth 96h	CHX counter	Flu NS1 inh	others
O=[N+]([O-])c1ccccc1NCc1c(O)ccc2ccccc12	8.9µM	?	–	1.8µM	?	–	–
C=CCOc1ccc(CNC(C)(C)C)cc1OC	–	–	–	–	–	–	·
CCOc1nc2cnccc2n(CC(=O)Nc2c(C)cccc2CC)c1=O	–	–	–	–	?	–	·
CN(C)CCN=Cc1c(O)n(-c2cccc3ccccc23)c(=O)[nH]c1=O	?	–	–	–	10µM	–	–
Cc1nnc(NC(=O)c2cccc(S(=O)(=O)N3CCc4ccccc43)c2)s1	–	–	–	–	·	–	·
c1nc(NCc2ccc3c(c2)OCO3)c2cc(-c3ccoc3)ccc2n1	·	?	·	–	?	·	·	CLK4 cf ADPGlo=0.71µM;CLK4 ADP FP=0.89µM
COc1ccc(C(=O)NC2CCN(S(=O)(=O)c3ccc(F)cc3)CC2)cc1	–	–	–	–	?	–	·
c1nc(NC2CCCCCC2)c2[nH]cnc2n1	10µM	?	–	–	?	–	–
Cc1ccc(-c2c(=O)n(OCc3ccccn3)c3ccccc3[n+]2[O-])cc1	–	–	–	–	–	–	·
CCc1ccc(NC(=O)Cn2cnc3nc4c(cc3c2=O)CCCC4)cc1	·	·	·	–	·	·	·
O=C(Cn1cnc2c(oc3ccccc32)c1=O)NCCc1ccccc1	5µM	·	·	·	·	·	–
CN1CCc2c(sc3c2c(=O)n(-c2ccccc2)c2nnc(SCc4ccc(Cl)cc4)n32)C1	13µM	?	–	–	·	–	–
Clc1ccccc1-c1ccc2ncnc(NCc3ccc4c(c3)OCO4)c2c1	·	8.3µM	·	–	3.7µM	·	·	CLK4 cf ADPGlo=?;CLK4 ADP FP=–
N#C/C(=N\Nc1cccc(F)c1)C(=O)C1CC1	–	?	–	–	?	–	·
COc1ccc(-c2c(C)nn3c(C(F)(F)F)cc(-c4ccc(Br)cc4)nc23)cc1	·	·	·	–	·	·	·
CN(C(=S)Nc1ccccc1)c1ccccc1	–	–	–	–	–	–	·
c1cncc(CNc2ncnc3ccc(-c4ccc5c(c4)OCCO5)cc23)c1	·	–	·	–	–	·	·	CLK4 cf ADPGlo=0.4µM;CLK4 ADP FP=0.71µM
O=C(Nc1cc(Cl)cc(Cl)c1)C1CCCC1	–	–	–	–	–	–	·
COc1ccc(Br)cc1C1CC(=O)N2CN(Cc3ccccc3)CSC2=C1C#N (centres undefined)	11.2µM	·	–	–	–	–	–
COC(=O)[C@@H]1Cc2c([nH]c3ccccc23)C(C)N1C(=O)c1ccccc1 (some centres undefined)	–	–	–	–	–	–	·
COc1ccc(S(=O)(=O)N2CCCCC2)cc1NS(=O)(=O)c1cc(Cl)ccc1Cl	22µM	–	–	–	–	–	–	PR8 titer=–
COc1ccc(CN2CCN(S(=O)(=O)c3ccc(NC(C)=O)cc3)CC2)cc1	?	?	–	–	?	–	–
COc1ccccc1CNC(=O)C(=O)NCC(c1cccs1)S(=O)(=O)c1ccccc1 (centres undefined)	·	·	·	–	·	·	·
CCOc1ccc(C2N(c3ccc(Cl)cc3)C(=O)C3CCCN32)cc1OC (centres undefined)	7.9µM	·	–	–	–	–	–
CN(/N=C/c1ccc(O)cc1O)c1ncc(C(F)(F)F)cc1Cl	–	–	–	–	–	–	·
SMILES	NS1 function inh	Pf growth 48h	Shiga inhibitor	Sm TGR inh	Pf growth 96h	CHX counter	Flu NS1 inh	others
Cc1ccc(CCN2CC(C(=O)NCc3ccco3)CC2=O)cc1 (centres undefined)	?	–	–	45µM	–	–	–
COc1ccc(C(C)(C)C)cc1NC(=O)Cn1cnnn1	–	?	–	–	–	–	·
Clc1ccc(N2CCN(c3ncnc4c3oc3ccccc34)CC2)cc1	?	–	–	–	–	–	–
O=C(Nc1ccccc1C(=O)Nc1ccc2c(c1)OCO2)c1ccco1	–	–	–	–	–	–	·
COc1ccc(OC)c(NC(=O)COc2ccc(S(=O)(=O)N3CCCC3)cc2)c1	?	?	–	–	?	–	–
COc1ccccc1CNC(=O)CSc1nc2nc(C)c(Cc3ccccc3C)c(C)n2n1	·	·	·	–	·	·	·
Cn1c(SCCOc2ccccc2Cl)nnc1-c1cccs1	?	–	39	–	?	26	?
Clc1cccc(-c2ccc3ncnc(NCc4cccnc4)c3c2)c1	·	?	·	–	13µM	·	·	CLK4 cf ADPGlo=4.5µM;CLK4 ADP FP=?
CCCC1=[N+](CC(=O)c2ccccc2)CCn2cccc21	–	–	–	–	–	–	·
CC(=O)c1ccc(NC(=O)C(C)OC(=O)c2ccc(NS(=O)(=O)c3ccc(F)c(F)c3)cc2)cc1 (centres undefined)	11.2µM	–	–	–	?	–	–
Clc1ccccc1-c1ccc2ncnc(NCc3cccnc3)c2c1	·	–	·	–	?	·	·	CLK4 cf ADPGlo=13µM;CLK4 ADP FP=?
Cc1cc2cc(CNC(=O)c3cccs3)ccc2n1C	?	?	56	–	·	38	–
c1cncc(CNc2ncnc3ccc(-c4cccnc4)cc23)c1	·	?	·	–	?	·	·	CLK4 cf ADPGlo=7.9µM;CLK4 ADP FP=13µM
CCn1ncc([N+](=O)[O-])c1C(=O)N1CCCC1	–	–	–	–	·	–	·
CCOc1ccc(CCNC(=O)COC(=O)c2cc(OC)cc(OC)c2)cc1OCC	·	–	–	–	–	–	·
COc1cc2nc(SCC(=O)NCCc3ccccc3)n(Cc3ccco3)c(=O)c2cc1OC	2.5µM	–	–	?	?	–	–
Nc1cccc(-c2cn(-c3cc4cc(C#CC5(O)CCCCC5)ccc4oc3=O)nn2)c1	·	–	·	–	–	·	·
COc1cc(C2c3c(oc4ccc(C)cc4c3=O)C(=O)N2Cc2ccccc2)ccc1O (centres undefined)	·	·	·	–	·	·	·
O=C(O)[C@H]1O[C@@H](Oc2ccc3ccc(=O)oc3c2)[C@H](O)[C@@H](O)[C@@H]1O	·	·	–	·	·	–	·
